Laboratory results as given in PubChem BioAssay (NCI).
This is part of a sample that, as a whole, favours compounds with a hit. Of some 83,000 tested, about 20% had one in any assay.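 The endpoint reported here, percent growth, reads 100 for growth as untreated, 0 for no net growth and -100 for all cells dead.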 Values without a mark were called inactive. The source made the active and inactive calls. How the source made its calls: active means growth percent below 10; inactive means the rest.

Key:
Assay in all cases: NCI-60 one-dose screen, 48 h (100 = growth as untreated, 0 = no growth, -100 = all killed)
Conditions in all cases: 10 µM unless noted
DU-145 prostate = tested on: DU-145 prostate
K-562 leukemia = tested on: K-562 leukemia
MALME-3M melanoma = tested on: MALME-3M melanoma
MDA-MB-231 breast = tested on: MDA-MB-231 breast
RXF 393 renal = tested on: RXF 393 renal
SF-268 CNS = tested on: SF-268 CNS
SF-295 CNS = tested on: SF-295 CNS
SF-539 CNS = tested on: SF-539 CNS
UACC-257 melanoma = tested on: UACC-257 melanoma
M14 melanoma = tested on: M14 melanoma
HT29 colon = tested on: HT29 colon
SNB-75 CNS = tested on: SNB-75 CNS
SNB-19 CNS = tested on: SNB-19 CNS
U251 CNS = tested on: U251 CNS
PC-3 prostate = tested on: PC-3 prostate
SK-MEL-5 melanoma = tested on: SK-MEL-5 melanoma
UACC-62 melanoma = tested on: UACC-62 melanoma
LOX IMVI melanoma = tested on: LOX IMVI melanoma
SK-MEL-28 melanoma = tested on: SK-MEL-28 melanoma

Row | Structure (SMILES) | growth (DU-145 prostate) | growth (K-562 leukemia) | growth (MALME-3M melanoma) | growth (MDA-MB-231 breast) | growth (RXF 393 renal) | growth (SF-268 CNS) | growth (SF-295 CNS) | growth (SF-539 CNS) | growth (UACC-257 melanoma) | growth (M14 melanoma) | growth (HT29 colon) | growth (SNB-75 CNS) | growth (SNB-19 CNS) | growth (U251 CNS) | growth (PC-3 prostate) | growth (SK-MEL-5 melanoma) | growth (UACC-62 melanoma) | growth (LOX IMVI melanoma) | growth (SK-MEL-28 melanoma)
1 | C=C(C)[C@@H]1CC[C@]2(C)[C@H](CC=C3[C@@H]4CC(C)(C)CC[C@]4(C(N)=O)CC[C@]32C)[C@@]1(C)CCC#N | 42.1% | 15.9% | 10.4% | 38.6% | 2.74% (active) | 45.6% | 38.5% | 35.7% | 17.5% | 44.7% | 39.3% | 29.3% | 47.7% | 30.6% | -0.165% (active) | -2.59% (active) | 15.7% | 36.9% | 45.8%
2 | CCN(CC)CCN1CC(O)=C(c2nc(-c3ccc(Cl)cc3)cs2)C1=N | 66.4% | 1.62% (active) | -44.3% (active) | 12.6% | 25% | 4.19% (active) | 24% | -69.8% (active) | -38.4% (active) | -57.1% (active) | -18.1% (active) | 46.7% | 66.3% | -48.2% (active) | 76% | -1.71% (active) | -81.4% (active) | -61.4% (active) | -66.7% (active)
3 | CCCCn1c(=O)c2c(nc3n2CCCN3CCc2ccc(OCC(=O)NCCN(CC)CC)cc2)n(CCCC)c1=O | 66.1% | -6.6% (active) | -52.9% (active) | 14.4% | 47.2% | 63.2% | -22.3% (active) | 54.7% | -39% (active) | -79.2% (active) | 5.96% (active) | 44.6% | 65.3% | 24.6% | 47.7% | 28.3% | 20.7% | 11% | -36.4% (active)
4 | CC(CCc1ccc(Cl)c(Cl)c1)NCc1ccc(C(C)(C)C)cc1 (stereo not drawn) | 101% | 25.2% | 97.6% | 72.9% | 89.6% | 92.9% | 112% | 96.8% | 64.5% | 86.1% | 39.6% | 70.6% | 92.5% | 70.6% | 77.5% | 92.8% | 89.9% | 79.8% | 91.9%
5 | NC(=O)c1ccc[n+](Cc2ccc(Cl)cc2Cl)c1 | 111% | 92.9% | 100% | 103% | 118% | 103% | 111% | 105% | 72% | 94.5% | 91.3% | 102% | 101% | 89.6% | 88.9% | 97.6% | 93.2% | 95.8% | 108%
6 | CNC(=O)c1cc(Oc2ccc3nc(Nc4ccc(Cl)c(C(F)(F)F)c4)ccc3c2)ccn1 | 75.7% | 40.4% | 82.9% | 77.8% | 74.6% | 66.5% | 66% | 84.8% | 46.8% | 48.2% | 39.6% | 82.7% | 77% | 56.8% | 21.7% | 60.5% | 47.3% | 60.8% | 68.6%
7 | C[n+]1cc2c3c(ccc2c2ccc4cc5c(cc4c21)OCO5)OCO3 | -94.4% (active) | -5.22% (active) | -76.9% (active) | -76.2% (active) | -77.1% (active) | -93.1% (active) | -63.1% (active) | -71.8% (active) | -87.6% (active) | -76.8% (active) | – | -78.8% (active) | -87.1% (active) | -82.2% (active) | -72.8% (active) | -99.4% (active) | -66.7% (active) | -73.9% (active) | -92.1% (active)
8 | CCOC(=O)c1c2ncccc2n2c(=O)n(-c3ccccc3C)nnc12 | 142% | 86.4% | 145% | 104% | 107% | 117% | 105% | 91.8% | 91.7% | 99% | 112% | 84% | 105% | 105% | 122% | 84% | 95.3% | 86.5% | 157%
9 | COc1ccc(-c2nc(SCCC(C)C)nc(N/N=C\c3cccc(Cl)c3)c2C#N)cc1 | 85.4% | 79.7% | 111% | 53% | 87.5% | 71.1% | 55% | 84.3% | 87.3% | 101% | 83.2% | 4.61% (active) | – | 29.1% | 83.7% | 96% | 89.6% | 70.9% | 112%
10 | COc1ccc(N2CCN(c3nc(-c4cc(OC)c(OC)c(OC)c4)nc4ccccc34)CC2)cc1 | 93.5% | 79.1% | 108% | 71% | 92.6% | 87.7% | 95.2% | 96.9% | 102% | 71.3% | 81.5% | 84.5% | 93.5% | 96.1% | 41.3% | 46.4% | 56% | 79.3% | 87.1%
11 | C(=N\Nc1ncc(-c2cc3cc4c(cc3o2)OCO4)s1)/c1ccco1 | 12.4% | 21.7% | 25% | 42.4% | 17.1% | 39.2% | 84.8% | 7% (active) | 80.1% | 52.5% | 36.9% | 51.2% | 53.9% | 37% | 33.6% | 87.4% | 88.8% | -48.8% (active) | 81%
12 | O=C1/C(=C/c2ccc(F)cc2)C=C(c2ccccc2)N1CCc1ccccc1 | 81.6% | 71.4% | 39.1% | 57.5% | 56.2% | 74.2% | 35.9% | 79.5% | 38.6% | 46% | 63.2% | -10.5% (active) | 45.1% | 46.9% | 51.2% | 73% | 50.1% | 70.7% | 72.6%
13 | O=C(Nc1ccccc1Cl)Oc1ccc(-c2ccccc2)cc1 | 120% | 110% | 122% | 107% | 109% | 119% | 114% | 95.1% | 111% | 107% | 103% | 84.2% | 98.4% | 112% | 99.8% | 99.9% | 89% | 106% | 151%
14 | Cc1nn(-c2ccccc2)c2nc3c(c(-c4ccc(Cl)cc4)c12)CNC1(CCSCC1)N3 | 110% | 93.1% | 96.5% | 96.9% | 88.8% | 101% | 103% | 110% | 107% | 94.1% | 101% | 78.6% | 106% | 95.8% | – | 99.1% | 102% | 97.7% | 104%
15 | Cn1cc2c(c1)-c1nc(Nc3ccccc3)ncc1CC2 | 56.5% | 85.2% | 95.3% | 67.4% | 62.4% | 72.2% | 84.3% | 65.6% | 89.7% | 55% | 79.9% | 75.7% | – | 59.7% | 58.5% | 73.2% | 51.1% | 49.6% | 99.9%
16 | N#Cc1c(-c2ccccn2)[nH]c(=S)[nH]c1=O | 105% | 97% | 108% | 117% | 110% | 101% | 99.1% | 97.3% | 109% | 97.6% | 96% | 105% | 126% | 99.8% | 103% | 106% | 118% | 104% | 112%
17 | CC(C)=C[C@@H]1c2c(c3ccccc3n(C)c2=O)O[C@H]2c3c(c4ccccc4n(C)c3=O)OC(C)(C)[C@@H]12 | 106% | 56.1% | 99.4% | 85.8% | 88.9% | 86.1% | 65.5% | 81.2% | 82.2% | 98.9% | 77.9% | 60.6% | 99.2% | 84.5% | 6.54% (active) | 61.5% | 65.6% | 67% | 104%
18 | C=CCn1c(C)nc2cc(Nc3nc(N4CCCC4)nc4ccccc34)ccc21 | 73.8% | 1.94% (active) | 122% | 42% | 52.4% | 86.9% | 83.7% | 90.1% | 115% | 89.7% | 5.63% (active) | 83.6% | 107% | 96.6% | 98.7% | 62.4% | 113% | 2.4% (active) | 80.1%
